Screening data deposited in PubChem BioAssay by National Center for Advancing Translational Sciences (NCATS).
HTT aggregate = inhibitors of mutant huntingtin aggregate formation in PC12 cells; PC12 HttQ103-GFP aggregates, Acumen cytometry, 40 h; Potency, µM (highest dose often 46.1 µM), without a hit: at the top dose activity change, negative = inhibition, hits mostly inhibitors; 1.1% of 220,000 active; note: % is set by controls: 0 for no effect and ±100 for the full control effect; nearly all actives have a fitted effect of over 60% in size
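Huntingtin Q103 exon 1–GFP aggregates in induced PC12 cells (100 nM tebufenozide) were quantified by cytometry from lysates, with compounds dosed in titration.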
PINK1 expr mod = changes PINK1 expression. Potency, µM (highest dose often 76.6 µM), inactives show top-dose activation (PINK1 increase), usual class: activators. PINK1 immunofluorescence, high-content cytometry, 24 h. 0.2% of 410,000 active; active = well fitted activation curve with a large enough effect; inconclusive = small, poorly fitted or top-dose-only effect; cell line not stated here; note: % of control where 0% means no effect; nearly all actives have a fitted effect of over 65% in size
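Fluorescence from anti-PINK1 antibody, together with nuclear and cell stains, was scanned on a laser-scanning cytometer. Before staining, stable-line cells were incubated 24 hours with compounds at 5 concentrations; primary antibody 12 h at 10 degrees C.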
Epigenetic reg = derepresses silenced GFP reporter in murine cells; murine LDR cells, GFP reporter derepression, 30 h; Potency, µM (series often up to 53.9 µM), without a hit: at the top dose GFP activation, usual class: activators; 0.2% of 280,000 active; note: % of control where 0% means no effect; nearly all actives have a fitted effect of over 60% in size
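Murine LDR cells carrying a silenced, genomically integrated CMV-driven GFP reporter were exposed to compound for 30 hours at 37 C. After PBS washes, GFP-positive cells (20–120 um objects) were counted by laser-scanning microplate cytometry.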
HTT cytoprotect = Huntington cell model cytoprotection by ATP luminescence; PC12 HTT-Q103 induced, cytoprotection, ATP luminescence, 40 h; 0.14% of 230,000 active; Potency, µM (highest dose often 56.4 µM), for the others: cytoprotection (ATP increase), actives largely listed as activators; AID 1471; note: % of control where 0% means no effect; nearly all actives have a fitted effect of over 45% in size
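Quantitative HTS on tebufenozide-induced (100 nM) PC12 cells expressing HTTQ103 exon 1–GFP; compounds tested as a concentration series; survival measured via cellular ATP.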
The depositor's hits bear a star; ? = inconclusive; . = no result given; [ ] = remark or other dose. The sample as a whole holds a higher share of hits than the screen did. Unless noted, calls come from the whole dose curve; as a rule, active = well fitted curve in the direction sought with a large enough effect; inconclusive = small, poorly fitted or top-dose-only effect, or another doubt; inactive = no such curve, though single readings can be large; an effect the other way counts as inactive or inconclusive. Potency is the fitted concentration of half-maximal effect.

SMILES | HTT aggregate | PINK1 expr mod | Epigenetic reg | HTT cytoprotect
COc1cc(C(=O)Nc2ccccc2-c2nc(-c3ccccc3)no2)cc(OC)c1OC | . | 3% | 0.63µM* | .
Cn1nccc1C(=O)Oc1ccc(/C=N/NC(=O)c2ccccc2O)cc1 | ? | 1% | -3% | 0.89µM*
O=C(COC(=O)c1ccc2ccccc2n1)NC1CCCCC1 | . | 0% | . | .
Cc1cccc(/C=C(\C#N)c2nc3ccccc3c(=O)[nH]2)c1 | . | 0% | -2% | .
COc1ccc(C(=O)N/N=C/c2c(CO)cnc(C)c2O)cc1 | 32µM* | -1% | 3% | -77%
COc1ccc(C2CC(C(F)(F)F)n3nc(C(=O)NCc4c(C)nn(C)c4C)c(Cl)c3N2)cc1 (centres undefined) | 8.9µM* | 5%[38.3 µM] | -1% | -12%
CC(NC(=O)c1cccnc1)C(c1cccs1)N1CCN(c2ccccc2F)CC1 (centres undefined) | -20%[9.22 µM] | -1% | -1% | 16%[10 µM]
Oc1ccc(CNCc2ccccc2)c2cccnc12 | . | . | . | -28%[10 µM]
O=C(CCCN1C(=O)c2cccc3cccc(c23)C1=O)NCCN1CCOCC1 | 0% | 5% | -1% | 22%[10 µM]
Cc1nc(NC(=O)C2CC2)sc1C(=O)Nc1ccccc1 | . | 2% | . | .
COc1ccc(CN(C(=O)Cc2c[nH]c3ccccc23)C(C(=O)NC2CCCCC2)c2ccc(C)o2)cc1 (centres undefined) | ? | . | -10% | -3%[10 µM]
CCC(/C=C1\Sc2ccc(OC)cc2N1CC)=C\c1sc2ccc(OC)cc2[n+]1CCCS(=O)(=O)[O-] | ? | 19% | -2% | -17%
Cc1ccc(CC(=O)NCC(C)C)cc1 | 9% | 6%[38.3 µM] | -1% | 2%
Cc1nn(C)c(C)c1/C=C/C(=O)O | 13% | 1% | -1% | 11µM*
CC(=O)CC1OC(=O)C(Br)=C1NCc1ccccc1 (centres undefined) | ? | -3%[38.3 µM] | 7.9µM* | -142%
CCN(CC)c1ncnc2scc(C3COc4ccccc4O3)c12 (centres undefined) | ? | 1% | -1% | 21%[10 µM]
N#Cc1c(N)c(C(=O)c2ccccc2)n2c1CCC2 | -3% | -6%[38.3 µM] | 0% | 2%[10 µM]
O=C(NC(c1ccccc1)c1cc(Cl)c2cccnc2c1O)c1cccnc1 (centres undefined) | 4µM* | . | 2% | -88%[10 µM]
O=C(CN1CCN(S(=O)(=O)N2CCCCCC2)CC1)Nc1cc(Cl)ccc1Cl | . | 0% | . | .
COc1ccc2c(c1)[nH]c1c(N3CCN(Cc4ccc5c(c4)OCO5)CC3)ncnc12 | 8.9µM* | 9% | -2% | -100%
Cc1ccc2[nH]c3c(N4CCN(Cc5ccc6c(c5)OCO6)CC4)ncnc3c2c1 | -5% | . | -1% | -21%
CC1(C)CC(N2CCCC2)=CC(=[N+]2CCCCC2)C1 | 8.9µM* | 2% | -3% | .
Cc1cc(C)c(NC(=O)c2oc3c(c2C)-c2[nH]ncc2CC3)c(C)c1 | . | 0% | -3% | .
Cc1ccc(/C=C(\C#N)C(=O)Nc2cccc(Br)c2)o1 | . | 1% | 3% | .
Cc1ccc(NC(=O)c2cc(C(=O)c3cc(Cl)ccc3O)cn(-c3ccc(C)cc3)c2=O)cc1 | ? | 35µM* | 0% | 28%[10 µM]
SMILES | HTT aggregate | PINK1 expr mod | Epigenetic reg | HTT cytoprotect
CCOC(=O)/C(=C/C=C1\Sc2cc(C)c(C)cc2N1CC)C(C)=O | -35%[9.22 µM] | ? | ? | -17%[10 µM]
CCCCCCOc1ccc(C(=O)O)cc1 | -11%[9.22 µM] | 0% | -2% | 15%[10 µM]
CN(C)C(=O)c1cccc(-c2cnc3c(NC=O)cc(-c4cc(F)c(F)c(F)c4)cn23)c1 | . | -1% | . | .
CC(C)CC(NC(=O)OCc1ccccc1)C(=O)NC(Cc1c[nH]c2ccccc12)C(=O)O (centres undefined) | . | 2% | . | .
O=C(Nc1nc2ccc(S(=O)(=O)N3CCCCC3)cc2s1)c1cccnc1 | -12% | 5%[38.3 µM] | 7% | -26%
CCCCNC(=O)C(Cc1ccccc1)NS(=O)(=O)c1ccc2c(c1)c(=O)n(C)c(=O)n2C (centres undefined) | 9% | 1% | -1% | -16%
CC(C)C(=O)NC(c1cccs1)c1cc([N+](=O)[O-])c2cccnc2c1O (centres undefined) | 2µM* | -3% | ? | -49%[10 µM]
C/C(=N\N1CCN(c2ccccc2)CC1)c1ccccc1O | . | 1% | . | .
CC(=O)C1=C(C)NC(SCC(=O)c2ccccc2)=C(C#N)C1CC(C)C (centres undefined) | 1.6µM* | 0% | -1% | -15%[0.074 µM]
CCc1ccc2occ(CC(=O)N(Cc3ccccc3)C3CCS(=O)(=O)C3)c2c1 (centres undefined) | . | -1% | 6% | .
Cc1ccc(C(=O)NNC(=O)CCCN2C(=O)/C(=C/c3ccccc3Cl)SC2=S)cc1 | 35µM* | 5% | 1% | .
O=C(Oc1c(CN2CCOCC2)cc(Cl)c2cccnc12)c1cccs1 | 1.3µM* | 1% | ? | -97%[10 µM]
CC(C)c1nc2ccc(C(=O)NCCCN3CCN(c4ccccc4)CC3)cc2o1 | . | 7% | -2% | .
N#CC1=C(N)Oc2cc(O)c(C=Nc3ccccc3)cc2C1c1ccccc1 (centres undefined) | 1.6µM* | -1% | 0% | 7%[1.9 µM]
CCc1ccc(NC(=O)c2sc3nc(C)cc(C)c3c2NC(=O)c2ccccc2)cc1 | . | 1% | -1% | .
CCOC(=O)C1=C(C)N(Cc2ccccc2)C(=O)NC1c1ccccc1OS(=O)(=O)c1ccccc1[N+](=O)[O-] (centres undefined) | . | 2% | . | .
O=[N+]([O-])c1ccc(-c2c(O)c3ccccc3c3nc4ccccc4nc23)cc1 | 7.1µM* | -1% | 1% | -18%
O=C(O)c1cccc(N2C(=O)/C(=C/c3ccc(SCc4ccc(Cl)cc4)o3)SC2=S)c1 | 6% | 3% | 0% | 20µM*
Cc1ccc(C(=O)COC(=O)CNS(=O)(=O)c2ccc(C)cc2)cc1 | . | -1% | . | .
Cc1[nH]c2ccccc2c1/C=N/NC(=O)C1CC1(c1ccccc1)c1ccccc1 (centres undefined) | 13µM* | 0% | 12% | 8%[10 µM]
O=c1cc(C(F)(F)F)[nH]c2ccc(OC(F)(F)F)cc12 | -5%[9.22 µM] | 35µM* | -1% | -28%[10 µM]
CCc1c(O)nc(SCC(=O)Nc2ccc(C)cc2)n(C2CCCCC2)c1=O | 11µM* | . | 1% | -33%[0.074 µM]
COc1cccc(/C=N/Nc2ncnc3scc(-c4ccccc4)c23)c1O | 8.9µM* | -5% | -8% | .
CN(c1ccccc1)S(=O)(=O)c1ccc(NC(=O)c2ccc(-c3ccccc3)cc2)cc1 | 13µM* | ? | 0% | -37%
Cc1ccc(S(=O)(=O)NCc2ccccn2)c(C)c1 | . | 0% | . | .
SMILES | HTT aggregate | PINK1 expr mod | Epigenetic reg | HTT cytoprotect
CCc1ccc(Nc2cc(=O)n(C3CCCCC3)c(=O)[nH]2)cc1 | -31% | 28µM* | 1% | -34%
CC[n+]1ccccc1/C=C1\Sc2ccc(C)cc2N1C | . | 16µM* | . | .
CCN1/C(=C/c2sc(-c3ccccc3C)c[n+]2C)Sc2ccccc21 | 2.2µM* | ? | 2% | -130%
COc1cccc(Nc2nc(NCC3CCCO3)c3ccccc3n2)c1 (centres undefined) | 10µM* | 0% | 1% | -132%
O=C(NC(Nc1nc2ccc([N+](=O)[O-])cc2s1)(C(F)(F)F)C(F)(F)F)c1ccccc1Cl | 0.32µM* | ? | -1% | -61%[10 µM]
COc1ccc(N2C(=O)c3ccccc3NC2c2ccc(OC)c(CSc3ccccn3)c2)cc1 (centres undefined) | -5% | 10µM* | 1% | -52%
CCCCN1CCC(CCC(=O)c2cc(Cl)c(N)cc2OC)CC1 | . | . | 2% | -68%
COc1cccc(NC(=O)Cn2nnc(C(=O)Nc3cc(Cl)ccc3OC)c2N)c1 | . | 15% | . | .
CCOC(=O)c1c(NC(=O)CSc2nc3cc(Cl)ccc3c(=O)n2Cc2ccco2)sc(C(=O)N(C)C)c1C | 7.1µM* | 12% | -1% | -30%[10 µM]
